# PubChem BioAssay (EPA / NIEHS)
# “And” between values parts separate entries of the source, which are not always exact repeats. Equal values may be shown once. Records with an inconclusive call do not appear. More than one record can exist for a structure, and the calls need not agree. The source made the active and inactive calls. Rule for the calls: active = hit-call score of the fitted dose curve at least 0.9, where 1 is the maximum; inconclusive = response in the unintended direction; inactive = score below 0.9.
# Columns and labels:
# [1] = biological target: Estrogen receptor (Homo sapiens) (UniProt P03372); experiment: NVS_NR_hER: NovaScreen (NVS) Nuclear Receptor Binding Assay for human Estrogen Receptor (ER) (AID 2283348)
# How it was run: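 Scintillation signal from bound radioligand was measured 18 hours after chemical addition to cell-free MCF7 protein extracts, with DMSO as baseline. Activity was scored as signal loss; compounds ran first at 25 uM in duplicate.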
# [2] = biological target: Estrogen receptor (Homo sapiens) (UniProt P03372); experiment: OT_ER_ERaERa_1440: Odyssey Thera (OT) 24-hour HEK293T Protein-Complementation Assay for Estrogen Receptor-alpha/-alpha Homodimer (AID 2283349);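 note: hits raise fluorescence above DMSO for agonists and antagonists alike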
# How it was run: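 Protein-fragment complementation between two human ERα ligand-binding domains (aa 310-547) in stably transfected HEK293T cells was monitored after 24 h treatment, using fluorescence intensity relative to vehicle controls.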
# [3] = biological target: Estrogen receptor (Homo sapiens) (UniProt P03372); experiment: OT_ER_ERaERa_0480: Odyssey Thera (OT) 8-hour HEK293T Protein-Complementation Assay for Estrogen Receptor-alpha/-alpha Homodimer (AID 2283351);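 note: rise in fluorescence from reassembled reporter fragments on ERα LBD homodimer in nucleus or whole cell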
# How it was run: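 HEK293T, stable ERα LBD (aa 310-547) PCA homodimer; 8 h compound exposure; fluorescence intensity, laser scanning cytometer; positive fitting direction, DMSO baseline.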
# [4] = biological target: T1, Estrogen receptor (Homo sapiens) + Estrogen receptor beta (Homo sapiens) (UniProt P03372+Q92731); experiment: OT_ER_ERaERb_0480: Odyssey Thera (OT) 8-hour HEK293T Protein-Complementation Assay for Estrogen Receptor-alpha/-beta Heterodimer (AID 2283352)
# How it was run: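 HEK293T cells expressing ER-alpha/ER-beta LBD fusions to complementary reporter fragments were dosed with compound for 8 hours. Heterodimer formation was read as increased nuclear (agonist) or nuclear plus cytoplasmic (antagonist) mean fluorescence intensity versus DMSO vehicle.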
# [5] = biological target: T1, Estrogen receptor (Homo sapiens) + Estrogen receptor beta (Homo sapiens); experiment: OT_ER_ERaERb_1440: Odyssey Thera (OT) 24-hour HEK293T Protein-Complementation Assay for Estrogen Receptor-alpha/-beta Homodimer (AID 2283356);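 note: heteromer of ER alpha and ER beta binding domains; hits raise reporter fluorescence and both agonists and antagonists give an increase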
# How it was run: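 HEK293T cells stably expressing a PCA pair of ERα LBD (aa 310-547) and ERβ LBD (aa 263-489) were dosed for 24 h. Fluorescence intensity increase versus DMSO vehicle was fitted as gain-of-signal.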
# [6] = biological target: Estrogen receptor beta (Homo sapiens) (UniProt Q92731); experiment: OT_ER_ERbERb_0480: Odyssey Thera (OT) 8-hour HEK293T Protein-Complementation Assay for Estrogen Receptor-beta/-beta Homodimer (AID 2283357);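 note: active means signal gain over DMSO baseline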
# How it was run: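 Cells (HEK293T, stable ER-beta LBD PCA pair) are treated 8 hours, fixed and Draq5-stained; signal is fluorescence intensity increase relative to vehicle, fitted in the gain direction.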
# [7] = biological target: Glucocorticoid receptor (Homo sapiens) (UniProt P04150); experiment: NVS_NR_hGR: NovaScreen (NVS) Nuclear Receptor Binding Assay for human Glucocorticoid Receptor (GR) (AID 2283363);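 for AC50: activity is loss of specific radioligand binding signal relative to DMSO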
# How it was run: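 Competitive displacement of a labelled ligand was measured on cell-free receptor preparations after 16 h exposure. Initial testing used 25 uM in duplicate with plate controls; confirmed actives went into concentration series.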
# [8] = biological target: Androgen Receptor/SRC-1 Co-activator, AR (gene 367) (UniProt P10275); experiment: OT_AR_ARSRC1_0960: Odyssey Thera (OT) 16-hour HEK293T Protein-Complementation Assay for Androgen Receptor/SRC-1 Co-activator (AID 2283353);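 note: actives raise the signal above DMSO so potency reflects increased AR and SRC-1 complex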
# How it was run: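 Split-Venus PCA, AR/SRC-1 fusions, stable HEK293T; 16 h compound exposure; imaged at 488 and 635 nm; N/C ratio (488 nm channel), min 400 cells/image; positive-direction fit, DMSO baseline.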
# [9] = biological target: Androgen Receptor/SRC-1 Co-activator, AR (gene 367) (UniProt P10275); experiment: OT_AR_ARSRC1_0480: Odyssey Thera (OT) 8-hour HEK293T Protein-Complementation Assay for Androgen Receptor/SRC-1 Co-activator (AID 2283354);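 note: hits raise the complementation signal above DMSO so AC50 marks enhancers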
# How it was run: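 Measures AR/SRC-1 binding by Venus YFP fragment complementation in HEK293T stable lines at 8 h post-dose. Imaging quantifies the 488nm nucleus/cytoplasm ratio in ≥400 cells; DMSO defines baseline.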
# [10] = biological target: human Thyroid Receptor Alpha (TRa), THRA (gene 7067) (UniProt P10827); experiment: NVS_NR_hTRa_Antagonist: NovaScreen (NVS) Nuclear Receptor Binding Assay for human Thyroid Receptor Alpha Antagonism (TRa) (AID 2283362);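 note: activity is loss of signal relative to DMSO baseline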
# How it was run: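 Cell-free binding assay on extracted receptor protein, read 1 h after chemical dosing by AlphaLISA chemiluminescence; loss of signal relative to DMSO baseline marks antagonism. Primary screen ran in duplicate at 25 uM, with concentration series for actives.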
# [11] = biological target: Nuclear receptor subfamily 1 group I member 2 (Homo sapiens) (UniProt O75469); experiment: NVS_NR_hPXR: NovaScreen (NVS) Nuclear Receptor Binding Assay for human Pregnane X Receptor (PXR) (AID 2283365);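 note: a drop in FRET signal versus DMSO baseline means the compound binds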
# How it was run: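 Cell-free binding assay with extracted human PXR protein, read by TR-FRET 2 h after dosing; loss of signal relative to DMSO baseline indicates binding. Primary screen at 25 uM in duplicate, actives retested in concentration series.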
# [12] = biological target: rat Androgen Receptor (AR), Ar (gene 24208) (UniProt P15207); experiment: NVS_NR_rAR: NovaScreen (NVS) Nuclear Receptor Binding Assay for rat Androgen Receptor (AR) (AID 2283366)
# How it was run: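 Cell-free radioligand binding on extracts of prostate from testosterone-pretreated rats, read by filter-based scintillation counting 18 h after dosing. Loss of bound signal fitted positively versus DMSO; primary screen in duplicate at 25 uM, actives followed up in concentration series.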
# PGR (gene 5241) = PGR (gene 5241) (UniProt P06401); experiment: NVS_NR_hPR: NovaScreen (NVS) Nuclear Receptor Binding Assay for human Progestron Receptor (PR) (AID 2283360);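 note: active means loss of bound radioligand signal versus DMSO baseline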
# How it was run: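 Competitive displacement of a labelled radioligand from T47D-derived receptor protein is measured in a cell-free format. Initial testing uses 25 uM in duplicate, with positive and negative controls on every plate.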
# [13] = biological target: guinea pig Sigma Receptor, Non-selective Binding, SIGMAR1 (gene 100135589) (UniProt Q60492); experiment: NVS_OR_gSIGMA_NonSelective: NovaScreen (NVS) Nuclear Receptor Binding Assay for guinea pig Sigma Receptor, Non-selective Binding (AID 2283367)
# How it was run: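 gp brain membr., radioligand displacement, 1 h, filtration + scint. counting; DMSO = baseline; 25 uM x2 primary, conc.-response confirm.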
# [14] = biological target: Bile acid receptor (Homo sapiens) (UniProt Q96RI1); experiment: NVS_NR_hFXR_Antagonist: NovaScreen (NVS) Nuclear Receptor Binding Assay for human Farnesoid X Receptor Antagonism (FXR) (AID 2283350)
# How it was run: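 Cell-free TR-FRET ligand-binding read-out on human FXR (NR1H4) in antagonist mode, measured 1 h after dosing. Primary screen in duplicate at 25 uM, actives retested in concentration series; signal loss scored versus DMSO.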
# [15] = biological target: human Peroxisome Proliferator-activated Receptor alpha (PPARa), PPARA (gene 5465) (UniProt Q07869); experiment: NVS_NR_hPPARa: NovaScreen (NVS) Nuclear Receptor Binding Assay for human Peroxisome Proliferator-activated Receptor alpha (PPARa) (AID 2283359);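 note: activity means loss of TR-FRET signal versus DMSO baseline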
# How it was run: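 Chemicals were first screened in duplicate at 25 uM, and active ones were retested across concentration series. Binding was monitored by TR-FRET one hour after dosing, with decreased signal against DMSO counted as activity.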
# Chain of Nuclear receptor subfamily 1 group I member 2 (Homo sapiens) (O75469 whole entry, looked up): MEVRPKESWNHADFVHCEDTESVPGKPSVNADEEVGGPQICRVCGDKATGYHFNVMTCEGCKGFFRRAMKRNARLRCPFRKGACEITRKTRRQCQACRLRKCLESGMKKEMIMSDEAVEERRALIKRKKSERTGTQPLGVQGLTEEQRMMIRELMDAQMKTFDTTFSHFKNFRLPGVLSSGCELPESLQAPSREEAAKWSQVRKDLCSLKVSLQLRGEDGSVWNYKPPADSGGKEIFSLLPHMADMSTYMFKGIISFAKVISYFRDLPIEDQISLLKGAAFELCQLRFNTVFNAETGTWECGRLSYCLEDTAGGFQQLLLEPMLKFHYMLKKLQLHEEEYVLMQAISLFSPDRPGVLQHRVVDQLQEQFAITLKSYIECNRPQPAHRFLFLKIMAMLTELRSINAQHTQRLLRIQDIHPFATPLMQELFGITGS
# Chain of rat Androgen Receptor (AR), Ar (gene 24208) (P15207 whole entry, looked up): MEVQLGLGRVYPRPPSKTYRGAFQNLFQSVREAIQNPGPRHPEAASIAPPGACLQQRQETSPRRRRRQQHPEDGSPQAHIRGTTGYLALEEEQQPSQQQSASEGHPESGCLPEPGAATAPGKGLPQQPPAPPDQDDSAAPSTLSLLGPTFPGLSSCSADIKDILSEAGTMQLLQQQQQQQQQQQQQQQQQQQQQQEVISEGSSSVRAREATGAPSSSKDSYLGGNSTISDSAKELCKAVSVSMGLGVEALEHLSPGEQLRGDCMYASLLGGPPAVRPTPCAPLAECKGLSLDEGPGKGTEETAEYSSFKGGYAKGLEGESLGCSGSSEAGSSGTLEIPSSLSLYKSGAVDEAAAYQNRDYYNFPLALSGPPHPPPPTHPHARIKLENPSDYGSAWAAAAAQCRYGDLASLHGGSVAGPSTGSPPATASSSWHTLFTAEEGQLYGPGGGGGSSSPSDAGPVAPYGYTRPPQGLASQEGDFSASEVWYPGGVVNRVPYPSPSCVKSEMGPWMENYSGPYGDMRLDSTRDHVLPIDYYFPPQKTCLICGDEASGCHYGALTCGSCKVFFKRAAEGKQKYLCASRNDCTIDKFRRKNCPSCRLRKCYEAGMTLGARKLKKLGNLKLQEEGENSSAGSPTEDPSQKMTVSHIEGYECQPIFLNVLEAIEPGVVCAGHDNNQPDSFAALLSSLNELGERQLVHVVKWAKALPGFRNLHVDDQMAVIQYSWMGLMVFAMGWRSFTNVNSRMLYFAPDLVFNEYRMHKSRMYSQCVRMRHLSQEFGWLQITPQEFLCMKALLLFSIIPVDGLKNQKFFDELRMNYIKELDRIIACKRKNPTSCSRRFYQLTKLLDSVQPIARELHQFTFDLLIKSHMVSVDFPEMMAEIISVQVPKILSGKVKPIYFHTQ
# Chain of Androgen Receptor/SRC-1 Co-activator, AR (gene 367) (P10275 whole entry, looked up, the tested form may be a part): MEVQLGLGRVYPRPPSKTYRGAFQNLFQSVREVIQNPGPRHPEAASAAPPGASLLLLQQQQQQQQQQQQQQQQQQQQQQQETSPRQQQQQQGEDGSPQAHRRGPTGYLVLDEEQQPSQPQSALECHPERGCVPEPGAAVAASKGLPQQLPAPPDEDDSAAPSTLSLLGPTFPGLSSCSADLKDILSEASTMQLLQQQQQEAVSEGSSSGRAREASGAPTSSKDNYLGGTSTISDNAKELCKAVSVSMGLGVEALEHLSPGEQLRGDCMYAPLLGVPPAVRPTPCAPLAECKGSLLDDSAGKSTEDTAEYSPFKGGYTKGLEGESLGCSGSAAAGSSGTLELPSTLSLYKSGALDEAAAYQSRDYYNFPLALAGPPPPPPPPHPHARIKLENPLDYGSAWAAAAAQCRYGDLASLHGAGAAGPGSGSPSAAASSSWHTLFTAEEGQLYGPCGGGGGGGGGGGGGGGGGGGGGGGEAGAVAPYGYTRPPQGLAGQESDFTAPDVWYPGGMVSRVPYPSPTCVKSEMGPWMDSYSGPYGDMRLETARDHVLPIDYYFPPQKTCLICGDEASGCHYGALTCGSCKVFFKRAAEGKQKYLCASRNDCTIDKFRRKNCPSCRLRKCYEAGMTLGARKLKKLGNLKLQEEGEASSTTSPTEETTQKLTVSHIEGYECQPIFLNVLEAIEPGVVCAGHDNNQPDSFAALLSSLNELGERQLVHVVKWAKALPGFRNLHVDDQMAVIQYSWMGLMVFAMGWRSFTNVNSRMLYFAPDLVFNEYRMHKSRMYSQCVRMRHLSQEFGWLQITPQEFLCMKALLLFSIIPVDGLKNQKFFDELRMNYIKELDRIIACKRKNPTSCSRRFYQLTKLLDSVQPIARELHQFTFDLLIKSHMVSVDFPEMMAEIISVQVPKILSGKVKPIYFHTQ
# Chain of Glucocorticoid receptor (Homo sapiens) (P04150 whole entry, looked up): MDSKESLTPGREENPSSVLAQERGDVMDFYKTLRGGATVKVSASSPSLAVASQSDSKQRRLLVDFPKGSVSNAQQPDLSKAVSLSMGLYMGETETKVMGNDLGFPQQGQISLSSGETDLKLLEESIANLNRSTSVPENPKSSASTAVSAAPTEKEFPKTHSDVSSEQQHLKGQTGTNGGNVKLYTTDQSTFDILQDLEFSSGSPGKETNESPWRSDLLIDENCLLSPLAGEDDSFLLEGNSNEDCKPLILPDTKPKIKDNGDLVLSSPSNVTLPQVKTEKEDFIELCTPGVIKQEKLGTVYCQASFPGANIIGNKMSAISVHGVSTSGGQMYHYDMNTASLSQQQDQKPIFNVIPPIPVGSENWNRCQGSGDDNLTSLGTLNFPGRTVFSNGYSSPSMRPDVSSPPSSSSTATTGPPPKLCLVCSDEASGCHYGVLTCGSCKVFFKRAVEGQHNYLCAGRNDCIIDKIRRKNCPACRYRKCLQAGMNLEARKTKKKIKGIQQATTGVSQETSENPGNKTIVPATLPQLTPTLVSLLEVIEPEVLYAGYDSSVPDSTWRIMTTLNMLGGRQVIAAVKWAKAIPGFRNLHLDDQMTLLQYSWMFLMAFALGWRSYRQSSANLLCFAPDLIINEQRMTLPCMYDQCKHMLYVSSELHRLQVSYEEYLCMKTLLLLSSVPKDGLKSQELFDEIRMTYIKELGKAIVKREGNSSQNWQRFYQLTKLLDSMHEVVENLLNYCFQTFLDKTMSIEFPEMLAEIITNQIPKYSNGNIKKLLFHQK
# Chain of human Thyroid Receptor Alpha (TRa), THRA (gene 7067) (P10827 whole entry, looked up): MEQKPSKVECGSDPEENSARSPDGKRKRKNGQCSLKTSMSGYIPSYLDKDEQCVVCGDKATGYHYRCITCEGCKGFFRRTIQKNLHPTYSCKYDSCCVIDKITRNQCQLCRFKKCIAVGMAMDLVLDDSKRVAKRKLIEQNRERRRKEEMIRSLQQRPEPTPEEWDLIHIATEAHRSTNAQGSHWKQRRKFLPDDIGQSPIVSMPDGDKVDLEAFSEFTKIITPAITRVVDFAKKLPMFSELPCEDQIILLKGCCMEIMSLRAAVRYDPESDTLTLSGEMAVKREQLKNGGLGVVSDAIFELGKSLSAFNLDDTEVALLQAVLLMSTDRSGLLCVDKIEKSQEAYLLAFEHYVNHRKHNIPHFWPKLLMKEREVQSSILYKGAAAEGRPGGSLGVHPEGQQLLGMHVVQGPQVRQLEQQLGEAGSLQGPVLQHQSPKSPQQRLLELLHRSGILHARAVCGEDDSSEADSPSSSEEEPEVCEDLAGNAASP
# Chain of Estrogen receptor beta (Homo sapiens) (Q92731 whole entry, looked up, the tested form may be a part): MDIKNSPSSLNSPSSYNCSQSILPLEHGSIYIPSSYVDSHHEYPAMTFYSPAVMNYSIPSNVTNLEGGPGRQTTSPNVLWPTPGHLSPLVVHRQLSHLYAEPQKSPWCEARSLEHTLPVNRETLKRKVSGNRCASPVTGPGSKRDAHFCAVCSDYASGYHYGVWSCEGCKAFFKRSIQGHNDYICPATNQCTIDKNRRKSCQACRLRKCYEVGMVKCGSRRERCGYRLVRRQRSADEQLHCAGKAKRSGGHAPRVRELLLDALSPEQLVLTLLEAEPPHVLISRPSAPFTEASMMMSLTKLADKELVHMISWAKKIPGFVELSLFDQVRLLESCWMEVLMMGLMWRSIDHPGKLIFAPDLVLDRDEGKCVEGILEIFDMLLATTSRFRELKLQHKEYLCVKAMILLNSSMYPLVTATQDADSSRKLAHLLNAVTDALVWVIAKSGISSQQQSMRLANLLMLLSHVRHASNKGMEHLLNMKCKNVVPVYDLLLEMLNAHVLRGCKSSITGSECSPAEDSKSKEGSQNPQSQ
# Chain of Estrogen receptor (Homo sapiens) (P03372 whole entry, looked up, the tested form may be a part): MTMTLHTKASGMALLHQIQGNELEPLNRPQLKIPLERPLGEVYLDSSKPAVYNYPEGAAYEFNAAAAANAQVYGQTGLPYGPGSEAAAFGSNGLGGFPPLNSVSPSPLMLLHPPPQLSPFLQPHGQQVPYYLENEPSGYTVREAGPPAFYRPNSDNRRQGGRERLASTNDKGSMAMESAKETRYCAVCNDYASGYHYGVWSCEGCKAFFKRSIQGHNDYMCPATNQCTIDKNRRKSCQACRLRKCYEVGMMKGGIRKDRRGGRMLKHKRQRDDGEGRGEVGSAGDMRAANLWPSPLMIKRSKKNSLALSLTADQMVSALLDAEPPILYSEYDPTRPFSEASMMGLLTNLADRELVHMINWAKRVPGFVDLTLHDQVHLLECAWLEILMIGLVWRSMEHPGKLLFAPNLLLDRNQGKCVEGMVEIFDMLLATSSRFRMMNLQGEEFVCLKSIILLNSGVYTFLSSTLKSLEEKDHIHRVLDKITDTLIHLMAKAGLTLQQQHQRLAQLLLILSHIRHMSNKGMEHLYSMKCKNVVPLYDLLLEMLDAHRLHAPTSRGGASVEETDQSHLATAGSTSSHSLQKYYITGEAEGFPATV
# Chain of guinea pig Sigma Receptor, Non-selective Binding, SIGMAR1 (gene 100135589) (Q60492 whole entry, looked up): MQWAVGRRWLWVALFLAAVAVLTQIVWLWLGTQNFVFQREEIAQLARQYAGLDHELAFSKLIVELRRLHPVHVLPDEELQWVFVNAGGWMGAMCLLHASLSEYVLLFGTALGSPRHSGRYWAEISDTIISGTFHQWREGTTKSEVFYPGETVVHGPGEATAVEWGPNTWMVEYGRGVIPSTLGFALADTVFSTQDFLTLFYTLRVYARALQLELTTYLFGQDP
structure (smiles),measurement,setting,value
CC(Cl)(Cl)C(=O)O,outcome,[1],inactive
same,outcome,[2],inactive
same,outcome,[3],inactive
same,outcome,[4],inactive
same,outcome,[5],inactive
same,outcome,[6],inactive
CC(C)Nc1ccc(Nc2ccccc2)cc1,outcome,[1],inactive
same,AC50,[7],25 µM (active)
CCCCCCCc1ccc(O)cc1,AC50,[1],18.8 µM (active)
same,outcome,[1],inactive
same,AC50,[2],24.5 µM (active) and 23.2 µM (active)
same,outcome,[2],inactive
same,AC50,[4],12.7 µM (active) and 12.5 µM (active)
same,outcome,[4],inactive
same,AC50,[8],72 µM (active) and 72.7 µM (active) and 73.8 µM (active)
same,outcome,[8],inactive
same,AC50,[9],74.4 µM (active) and 73.3 µM (active)
same,outcome,[9],inactive
same,AC50,[5],15.3 µM (active) and 11.3 µM (active)
same,outcome,[5],inactive
same,AC50,[6],12.2 µM (active) and 13.3 µM (active) and 12.3 µM (active)
same,outcome,[6],inactive
same,outcome,[10],inactive
same,AC50,[7],33.3 µM (active)
same,outcome,[7],inactive
same,outcome,[11],inactive
same,outcome,[12],inactive
ClC(Cl)c1ccccc1,outcome,[2],inactive
CCOP(=S)(OCC)SCn1nnc2ccccc2c1=O,outcome,[1],inactive
Nc1ccc(Cl)cc1,outcome,[2],inactive
same,outcome,[3],inactive
O=[N+]([O-])c1ccccc1,outcome,[2],inactive
same,outcome,[3],inactive
same,outcome,[4],inactive
same,outcome,[5],inactive
same,outcome,[6],inactive
CCCCN(CCCC)SN(C)C(=O)Oc1cccc2c1OC(C)(C)C2,outcome,[1],inactive
same,outcome,[2],inactive
same,outcome,[3],inactive
same,outcome,[4],inactive
same,outcome,[5],inactive
same,outcome,[6],inactive
same,outcome,PGR (gene 5241),inactive
same,AC50,[13],4.72 µM (active)
O=S1(=O)OCC2C(CO1)C1(Cl)C(Cl)=C(Cl)C2(Cl)C1(Cl)Cl (stereo not drawn),outcome,[2],inactive
same,outcome,[3],inactive
same,outcome,[4],inactive
same,AC50,[5],86.8 µM (active)
same,outcome,[6],inactive
CCCCN(CCCC)N=O,outcome,[2],inactive
same,outcome,[14],inactive
same,outcome,[4],inactive
same,outcome,[5],inactive
same,outcome,[15],inactive
same,outcome,[11],inactive
same,AC50,[13],25 µM (active)
CCC(C)(C)c1ccc(O)cc1,outcome,[1],inactive
same,AC50,[2],14.9 µM (active)
same,AC50,[4],2.68 µM (active)
same,AC50,[5],7.2 µM (active)
same,AC50,[6],2.41 µM (active)
same,outcome,[7],inactive
O=S(=O)(c1ccc(O)cc1)c1ccc(O)cc1,AC50,[1],4.77 µM (active)
same,AC50,[2],46.8 µM (active)
same,AC50,[4],21.4 µM (active)
same,AC50,[5],29.2 µM (active)
same,AC50,[6],31.2 µM (active)
O=P(Oc1ccccc1)(Oc1ccccc1)Oc1ccccc1,AC50,[2],12.4 µM (active)
same,AC50,[3],12.1 µM (active)
same,AC50,[4],12.2 µM (active)
same,AC50,[5],12.4 µM (active)
same,AC50,[6],12.2 µM (active)
same,outcome,[15],inactive
[N-]=[N+]=[N-],outcome,[1],inactive
same,outcome,[2],inactive
same,outcome,[8],inactive
CCCCN(CC)C(=O)SCCC,AC50,[1],3.02 µM (active)
same,outcome,[2],inactive
same,outcome,[4],inactive
same,outcome,[8],inactive
same,outcome,[5],inactive
same,outcome,[6],inactive
same,outcome,[11],inactive
